The panel holds about 83,000 compounds, 20% with a hit somewhere; the sample as a whole holds those more often.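 Percent growth is the endpoint: 0 to 100 indicates growth inhibition (40 means 60% inhibition), 0 means no net growth, and negative values indicate cell death.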 Unmarked numbers belong to inactive results. Calls of active or inactive are those of the source. Rule for the calls: active = growth percent below 10; inactive = the rest.

Some test systems named below: HCT-15 colon; HT29 colon; SNB-75 CNS; SNB-19 CNS; U251 CNS; PC-3 prostate; SK-MEL-5 melanoma; UACC-62 melanoma; LOX IMVI melanoma; SK-MEL-28 melanoma.
Holding throughout (test): NCI-60 one-dose screen, 48 h (100 = growth as untreated, 0 = no growth, -100 = all killed)
Holding throughout (details): 10 µM unless noted

On to `CNC1=C(Br)C(=O)c2c(C(=O)OC)c(C)nc(C)c2C1=O`, for which the growth was 36.8% in the experiment with HCT-15 colon; 19.8% in the experiment on HT29 colon; 139% in the experiment on SNB-75 CNS; 82.9% in the experiment with SNB-19 CNS; 71.1% with U251 CNS; 48.9% in the experiment on PC-3 prostate. The growth with SK-MEL-5 melanoma was -90.9% (active); in the experiment with UACC-62 melanoma it was 1.42% (active); with LOX IMVI melanoma it was 35.3%; in the experiment with SK-MEL-28 melanoma, 91.3%.

Consider `CC1(C)CC[C@]2(CO)CC[C@]3(C)[C@H](CC[C@@H]4[C@@]5(C)CC[C@H](O)C(C)(C)[C@@H]5CC[C@]43C)[C@H]2[C@H]1O`, for which the growth was 93.4% in the experiment with HCT-15 colon; 56.3% in the experiment with HT29 colon; -33.7% (active) with SNB-75 CNS; 96.1% in the experiment on SNB-19 CNS; 62.3% in the experiment with U251 CNS; 68.2% in the experiment on PC-3 prostate. The growth is 91.8% in the experiment on SK-MEL-5 melanoma, 90.6% with UACC-62 melanoma, 76.2% in the experiment on LOX IMVI melanoma and 91.2% in the experiment with SK-MEL-28 melanoma.

`N#C/C(=C/C=C/c1ccccc1)S(=O)c1ccccc1` (stereo not given): the growth in the experiment with HCT-15 colon is -9.4% (active); in the experiment with HT29 colon, -6% (active); in the experiment on SNB-75 CNS, 20.8%; with SNB-19 CNS it was -5.13% (active); with U251 CNS it was -81.5% (active); with PC-3 prostate, -34.1% (active). Besides, the growth in the experiment on SK-MEL-5 melanoma is -84.7% (active); with UACC-62 melanoma, -57% (active); with LOX IMVI melanoma, -80.7% (active); in the experiment with SK-MEL-28 melanoma, -67.9% (active).

For the molecule `CC1OC(C(=O)N2CCN(CCO)CC2)CC1COC1CCCCC1` (stereo not given), the growth was 102% [50 µM] in the experiment with HCT-15 colon; 106% [50 µM] in the experiment with HT29 colon; 88.3% [50 µM] in the experiment on SNB-75 CNS; 93.9% [50 µM] in the experiment with SNB-19 CNS; 99.4% [50 µM] in the experiment with U251 CNS; 92.3% [50 µM] with PC-3 prostate. For the same molecule, the growth with SK-MEL-5 melanoma is 95.8% [50 µM]; in the experiment with UACC-62 melanoma, 87.7% [50 µM]; with LOX IMVI melanoma it was 96.4% [50 µM]; in the experiment with SK-MEL-28 melanoma, 106% [50 µM].

Regarding `CN1CCN(c2ccc(Nc3ncc4[nH]c(=O)n(Cc5ccccc5N)c4n3)cc2)CC1`, the growth in the experiment on HCT-15 colon is 106%; in the experiment with HT29 colon, 80.2%; with SNB-75 CNS it was 39.9%; with SNB-19 CNS, 107%; in the experiment with U251 CNS it was 100%; with PC-3 prostate it was 83.1%. In addition, the growth with SK-MEL-5 melanoma was 101%; with UACC-62 melanoma it was 97.6%; with LOX IMVI melanoma it was 88.7%; in the experiment with SK-MEL-28 melanoma, 111%.

Consider `CCc1ccc(Cc2cnc(NC(=O)c3cc(C)oc3C)s2)cc1`, for which the growth in the experiment on HCT-15 colon is 24.3%; in the experiment on HT29 colon, 10.8%; in the experiment on SNB-75 CNS it was -4.36% (active); with SNB-19 CNS, 37.1%; in the experiment on U251 CNS, 33.3%; in the experiment with PC-3 prostate it was 37.7%. Besides, the growth is 36.8% with SK-MEL-5 melanoma, 25.3% in the experiment on UACC-62 melanoma, 41.3% in the experiment with LOX IMVI melanoma and 59.5% in the experiment with SK-MEL-28 melanoma.

For the molecule `Cn1nc(-c2ccc(Cl)cc2)nc2c(=O)n(C)c(=O)nc1-2`, the growth is -67.5% (active) in the experiment on HCT-15 colon; -77.3% (active) in the experiment on HT29 colon; -100% (active) with SNB-75 CNS; -84.5% (active) with SNB-19 CNS; -82.6% (active) in the experiment on U251 CNS; 16.6% in the experiment on PC-3 prostate. Further, the growth in the experiment on SK-MEL-5 melanoma was -98.5% (active); in the experiment on UACC-62 melanoma, -55.2% (active); with LOX IMVI melanoma, -58.6% (active); with SK-MEL-28 melanoma it was -64.4% (active).

`CCOC(=O)CC1CSC(N/N=C/c2ccc(O)cc2)=N1` (stereo not given): the growth is 100% in the experiment with HCT-15 colon; 106% in the experiment on HT29 colon; 93.4% in the experiment on SNB-75 CNS; 106% in the experiment on SNB-19 CNS; 98.9% with U251 CNS; 89.5% with PC-3 prostate. In addition, the growth with SK-MEL-5 melanoma is 102%; in the experiment on UACC-62 melanoma it was 102%; in the experiment on LOX IMVI melanoma, 99%; in the experiment with SK-MEL-28 melanoma it was 107%.

As for `CC(=O)Cc1nsc(NC(=O)c2cc(-c3cc(Cl)ccc3Cl)oc2C)n1`, the growth was 103% in the experiment with HCT-15 colon; 107% in the experiment on HT29 colon; 94.7% with SNB-75 CNS; 102% with SNB-19 CNS; 97.4% in the experiment on U251 CNS; 96.8% with PC-3 prostate. Moreover, the growth is 99.1% with SK-MEL-5 melanoma, 95% in the experiment with UACC-62 melanoma, 96.3% with LOX IMVI melanoma and 108% with SK-MEL-28 melanoma.

In the case of `C=CCn1c(SCC(=O)Nc2ccc(C(=O)/C=C/c3ccc(Cl)cc3)cc2)nnc1-c1ccccc1`, the growth was 87.7% in the experiment with HCT-15 colon; 89.2% with HT29 colon; 70.8% in the experiment on SNB-75 CNS; 92.6% with SNB-19 CNS; 94.3% with U251 CNS; 75.2% in the experiment on PC-3 prostate. Moreover, the growth is 98.7% in the experiment with SK-MEL-5 melanoma, 85.1% with UACC-62 melanoma, 92.3% in the experiment on LOX IMVI melanoma and 90.2% with SK-MEL-28 melanoma.

As for `O=C1NCCN1/N=C/c1c(Cl)n(Cc2ccc(Cl)cc2)c2ccccc12`, the growth in the experiment with HCT-15 colon is 93.3%; in the experiment on HT29 colon, 111%; in the experiment with SNB-75 CNS, 94.4%; in the experiment with SNB-19 CNS it was 107%; in the experiment on U251 CNS, 75.5%; in the experiment with PC-3 prostate, 89%. Besides, the growth is 68% in the experiment on SK-MEL-5 melanoma, 53.5% in the experiment with UACC-62 melanoma, 72.7% in the experiment with LOX IMVI melanoma and 112% in the experiment on SK-MEL-28 melanoma.

Regarding `Cc1ccc(Nc2nc(N)nc(N)c2N=O)cc1Cl`, the growth in the experiment with HCT-15 colon was 70.6%; in the experiment on HT29 colon, 64.3%; with SNB-75 CNS, 49.5%; with SNB-19 CNS, 97.5%; with U251 CNS it was 87%; in the experiment with PC-3 prostate it was 70.8%. The growth in the experiment on SK-MEL-5 melanoma was 93.5%; with UACC-62 melanoma it was 84.6%; in the experiment on LOX IMVI melanoma, 65.4%; in the experiment with SK-MEL-28 melanoma it was 93.5%.

As to `CCCCCCCCCCCCCC[n+]1ccc2c(C)c3c(c(C)c2c1)c1cc(O)ccc1n3CC`, the growth was 19.9% with HCT-15 colon; 4.46% (active) with HT29 colon; -59.9% (active) with SNB-75 CNS; -77.9% (active) in the experiment with SNB-19 CNS; -89% (active) in the experiment on U251 CNS; -88% (active) in the experiment on PC-3 prostate. The growth is -89.9% (active) with SK-MEL-5 melanoma, -68.5% (active) in the experiment with UACC-62 melanoma, -70% (active) with LOX IMVI melanoma and -93.9% (active) with SK-MEL-28 melanoma.

The values above are taken from PubChem BioAssay (NCI).
